Measured values: PubChem BioAssay
For some assays here: Potency and affinity values are given separately. The source made the active and inactive calls. Unless noted, cut-off not given; nearly all actives show IC50 up to about 0.91 µM.

What follows are molecules tested against Protein kinase 7 (PK7), Plasmodium falciparum 3D7 (PF3D7_0213400) (UniProt Q7YTF7) (assay: inhibition of Plasmodium PK7 catalytic activity – biochemical, TCAMS antimalarial set, Kinase-Glo luminescence (AID 1159587; call rule not given here)). Conditions: recombinant PfPK7, Kinase-Glo ATP depletion luminescence.
Chain of Protein kinase 7 (PK7), Plasmodium falciparum 3D7 (PF3D7_0213400) (Q7YTF7 1-343): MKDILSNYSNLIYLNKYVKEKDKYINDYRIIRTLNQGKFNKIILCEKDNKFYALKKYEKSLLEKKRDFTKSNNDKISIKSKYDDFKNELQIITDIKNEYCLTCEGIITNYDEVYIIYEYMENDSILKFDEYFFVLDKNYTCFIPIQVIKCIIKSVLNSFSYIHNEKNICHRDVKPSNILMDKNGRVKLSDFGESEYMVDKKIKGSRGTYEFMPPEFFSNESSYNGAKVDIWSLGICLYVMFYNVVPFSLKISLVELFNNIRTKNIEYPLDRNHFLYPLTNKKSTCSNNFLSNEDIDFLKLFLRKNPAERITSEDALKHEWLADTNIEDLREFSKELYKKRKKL

outcome, inactive:
CC(Nc1nncc(-c2cccc(F)c2)n1)c1ccc(F)cc1 (stereo not given)
FC(F)(F)c1ccc2nc(-c3cccc(-c4ccc(CNCCc5ccncc5)cc4)c3)[nH]c2c1
CN1CCC(Oc2ccc(CN3CC[C@H](NC(=O)c4ccc(F)c(F)c4)C3)c3ccccc23)C1 (stereo not given in full)
CCC1(C)CC(CCNCc2ccccc2O)(c2ccccc2OC)CCO1 (stereo not given)
COc1ccc(N2CCN(CCCCNC(=O)c3ccc(NC(=O)c4cc(C(F)(F)F)cc(C(F)(F)F)c4)cc3)CC2)cc1OC
COc1ccc2nccc([C@@H](O)CN3CCC(NCc4cc5oc(=O)[nH]c5cc4F)CC3)c2c1
CC(C)CCN=C(N)Nc1ccc(OCCCOc2ccc(NC(N)=NCCC(C)C)cc2)cc1
COC(=O)c1ccc(NC(=O)Nc2cccc(CCNCc3ccccc3)c2)cc1
N#Cc1cccc(NC(=O)Nc2cccc(-c3ccc(-c4nc5ccc(C(F)(F)F)cc5[nH]4)cc3)c2)c1
CC1CCC(C(C)C)C(OC(=O)CSc2nnc3c(n2)[nH]c2ccccc23)C1 (stereo not given)
COC(=O)c1cc(C(=O)CN(Cc2ccccc2)C(C)C)ccc1O
O=C(NCc1ccc(C(=O)NC2CCCCCC2)cc1)c1ccc(O)c(-c2ccc(Cl)c(Cl)c2)c1
COc1ccc(NC(=O)c2ccc3[nH]c(-c4ccc(Cl)cc4)cc3c2)cc1OCCN(C)C
NC(N)=Nc1nc(-c2cccc(NC(=O)NCc3ccc(OC(F)(F)F)cc3)c2)cs1
FC(F)(F)c1ccc2nc(-c3ccc(-c4ccc(CNCCc5ccncc5)cc4)cc3)[nH]c2c1
CN(C(=O)/C=C/c1c(Cl)cccc1Cl)C1CCN(CCCCCNC(=O)/C=C/c2ccc(Cl)c(Cl)c2)CC1
COc1ccc(CCn2c(=N)c(C(=O)NCc3cccnc3)cc3c(=O)n4ccccc4nc32)cc1
COc1cc(F)c2ncc(Cl)c(CCN3CCC(NCc4ccc5c(c4)NC(=O)CS5)CC3)c2c1
Fc1ccc2nc(-c3ccc(-c4cccc(CN5CCN(c6ccncc6)CC5)c4)cc3)[nH]c2c1
O=c1cc(NCCCNCc2cc(Br)ccc2F)[nH]c2ccccc12
O=C(Nc1ccc(S(=O)(=O)N2CCCCCC2)cc1)c1cc(-c2ccccc2O)n[nH]1
CC(C)NCc1cccc(-c2ccc(-c3nc4ccccc4[nH]3)cc2)c1
O=C(NCCCCN1CCC(c2c[nH]c3ccccc23)CC1)c1sc(-c2ccc(C(F)(F)F)cc2)nc1CO
O=C(Nc1ccc(Cl)cc1F)NC1CCN(CCCCCNC(=O)[C@@H]2C[C@H]2c2ccc(Cl)c(Cl)c2)CC1
Cc1ccc2nc(C)cc(Nc3ccccc3O)c2c1
CC(C)c1ccc(-c2nc3ncc(Cl)cc3[nH]2)cc1
COc1cc(-n2cnc3cc(-c4ccc(Cl)cc4)sc3c2=O)ccc1OCCN1CCC(c2cccc(NC(C)=O)c2)CC1
COc1ccc2nccc(N3CCC(CCNCc4ccc5c(n4)NC(=O)CS5)CC3)c2n1
Nc1ncc(-c2ccsc2)c2ccc(-c3cnc[nH]3)cc12
NOCCCCOc1ccccc1
Fc1ccc(-c2cncc(Nc3ccncc3)n2)cc1
COc1ccc2nccc([C@@H](O)CN3CCC(NCc4ccc5sc(=O)[nH]c5c4)CC3)c2c1
CCc1ccc(CN2CCC(CNC(=O)c3cc(-c4cccc(F)c4)cs3)C2)cc1 (stereo not given)
CCOc1ccccc1CNc1nccc(NCCc2cn(C)c3ccccc23)n1
CCCCCCCCCCN1C(=O)C2C(CCCCNC(C)=O)NC3(C(=O)N(Cc4ccc(C(C)(C)C)cc4)c4ccccc43)C2C1=O (stereo not given)
CC(CN)OCn1cnc2c(N)ncnc21 (stereo not given)
O=C(NCCc1ccc(Cl)c(Cl)c1)[C@@H]1CCCN1C(=O)c1ccc(O)c(-c2cccc(C(F)(F)F)c2)c1
COc1cc(C(F)(F)F)cc2[nH]c(CNCCCNc3nc4ccccc4[nH]3)cc12
CC(C)CSc1cc(C(=O)Nc2cc(Cl)ccc2O)ccn1
O=C(NC1CCN(c2ccnc3cc(Cl)ccc23)C1)c1cccc(F)c1 (stereo not given)

These molecules were tested against Calcium-dependent protein kinase 4 (Plasmodium falciparum (isolate 3D7)) (UniProt Q8IBS5) (assay: PfCDPK4 kinase inhibitors, biochemical, TCAMS library (AID 1159588)). Conditions: recombinant PfCDPK4, Kinase-Glo ATP depletion luminescence.
Chain of Calcium-dependent protein kinase 4 (Plasmodium falciparum (isolate 3D7)) (Q8IBS5 whole entry, looked up): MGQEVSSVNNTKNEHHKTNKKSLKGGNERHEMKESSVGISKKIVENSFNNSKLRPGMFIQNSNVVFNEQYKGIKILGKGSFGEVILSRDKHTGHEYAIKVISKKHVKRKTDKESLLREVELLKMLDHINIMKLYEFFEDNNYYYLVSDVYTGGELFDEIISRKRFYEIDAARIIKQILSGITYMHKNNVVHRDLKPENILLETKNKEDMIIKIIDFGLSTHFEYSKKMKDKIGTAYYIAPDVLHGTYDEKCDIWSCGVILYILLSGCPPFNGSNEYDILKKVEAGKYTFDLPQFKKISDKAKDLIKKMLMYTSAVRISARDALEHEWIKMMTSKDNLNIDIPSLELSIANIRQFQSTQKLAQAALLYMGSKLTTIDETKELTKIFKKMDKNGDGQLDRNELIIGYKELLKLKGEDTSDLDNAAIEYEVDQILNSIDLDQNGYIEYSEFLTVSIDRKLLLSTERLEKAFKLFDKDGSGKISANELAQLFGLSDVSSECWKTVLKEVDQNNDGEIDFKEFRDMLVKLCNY

outcome, inactive:
CC(Nc1nncc(-c2cccc(F)c2)n1)c1ccc(F)cc1 (stereo not given)
FC(F)(F)c1ccc2nc(-c3cccc(-c4ccc(CNCCc5ccncc5)cc4)c3)[nH]c2c1
CN1CCC(Oc2ccc(CN3CC[C@H](NC(=O)c4ccc(F)c(F)c4)C3)c3ccccc23)C1 (stereo not given in full)
CCC1(C)CC(CCNCc2ccccc2O)(c2ccccc2OC)CCO1 (stereo not given)
COc1ccc(N2CCN(CCCCNC(=O)c3ccc(NC(=O)c4cc(C(F)(F)F)cc(C(F)(F)F)c4)cc3)CC2)cc1OC
COc1ccc2nccc([C@@H](O)CN3CCC(NCc4cc5oc(=O)[nH]c5cc4F)CC3)c2c1
CC(C)CCN=C(N)Nc1ccc(OCCCOc2ccc(NC(N)=NCCC(C)C)cc2)cc1
COC(=O)c1ccc(NC(=O)Nc2cccc(CCNCc3ccccc3)c2)cc1
N#Cc1cccc(NC(=O)Nc2cccc(-c3ccc(-c4nc5ccc(C(F)(F)F)cc5[nH]4)cc3)c2)c1
CC1CCC(C(C)C)C(OC(=O)CSc2nnc3c(n2)[nH]c2ccccc23)C1 (stereo not given)
COC(=O)c1cc(C(=O)CN(Cc2ccccc2)C(C)C)ccc1O
O=C(NCc1ccc(C(=O)NC2CCCCCC2)cc1)c1ccc(O)c(-c2ccc(Cl)c(Cl)c2)c1
COc1ccc(NC(=O)c2ccc3[nH]c(-c4ccc(Cl)cc4)cc3c2)cc1OCCN(C)C
NC(N)=Nc1nc(-c2cccc(NC(=O)NCc3ccc(OC(F)(F)F)cc3)c2)cs1
FC(F)(F)c1ccc2nc(-c3ccc(-c4ccc(CNCCc5ccncc5)cc4)cc3)[nH]c2c1
CN(C(=O)/C=C/c1c(Cl)cccc1Cl)C1CCN(CCCCCNC(=O)/C=C/c2ccc(Cl)c(Cl)c2)CC1
COc1ccc(CCn2c(=N)c(C(=O)NCc3cccnc3)cc3c(=O)n4ccccc4nc32)cc1
COc1cc(F)c2ncc(Cl)c(CCN3CCC(NCc4ccc5c(c4)NC(=O)CS5)CC3)c2c1
Fc1ccc2nc(-c3ccc(-c4cccc(CN5CCN(c6ccncc6)CC5)c4)cc3)[nH]c2c1
O=c1cc(NCCCNCc2cc(Br)ccc2F)[nH]c2ccccc12
O=C(Nc1ccc(S(=O)(=O)N2CCCCCC2)cc1)c1cc(-c2ccccc2O)n[nH]1
CC(C)NCc1cccc(-c2ccc(-c3nc4ccccc4[nH]3)cc2)c1
O=C(NCCCCN1CCC(c2c[nH]c3ccccc23)CC1)c1sc(-c2ccc(C(F)(F)F)cc2)nc1CO
O=C(Nc1ccc(Cl)cc1F)NC1CCN(CCCCCNC(=O)[C@@H]2C[C@H]2c2ccc(Cl)c(Cl)c2)CC1
Cc1ccc2nc(C)cc(Nc3ccccc3O)c2c1
CC(C)c1ccc(-c2nc3ncc(Cl)cc3[nH]2)cc1
COc1cc(-n2cnc3cc(-c4ccc(Cl)cc4)sc3c2=O)ccc1OCCN1CCC(c2cccc(NC(C)=O)c2)CC1
COc1ccc2nccc(N3CCC(CCNCc4ccc5c(n4)NC(=O)CS5)CC3)c2n1
Nc1ncc(-c2ccsc2)c2ccc(-c3cnc[nH]3)cc12
NOCCCCOc1ccccc1
Fc1ccc(-c2cncc(Nc3ccncc3)n2)cc1
COc1ccc2nccc([C@@H](O)CN3CCC(NCc4ccc5sc(=O)[nH]c5c4)CC3)c2c1
CCc1ccc(CN2CCC(CNC(=O)c3cc(-c4cccc(F)c4)cs3)C2)cc1 (stereo not given)
CCOc1ccccc1CNc1nccc(NCCc2cn(C)c3ccccc23)n1
CCCCCCCCCCN1C(=O)C2C(CCCCNC(C)=O)NC3(C(=O)N(Cc4ccc(C(C)(C)C)cc4)c4ccccc43)C2C1=O (stereo not given)
CC(CN)OCn1cnc2c(N)ncnc21 (stereo not given)
O=C(NCCc1ccc(Cl)c(Cl)c1)[C@@H]1CCCN1C(=O)c1ccc(O)c(-c2cccc(C(F)(F)F)c2)c1
COc1cc(C(F)(F)F)cc2[nH]c(CNCCCNc3nc4ccccc4[nH]3)cc12
CC(C)CSc1cc(C(=O)Nc2cc(Cl)ccc2O)ccn1
O=C(NC1CCN(c2ccnc3cc(Cl)ccc23)C1)c1cccc(F)c1 (stereo not given)
